# Compound activity as filed in PubChem.
# Only some compounds are listed: those with a hit (about 7.1% of all), similar ones and a draw of the others.
# ELG1 DNA repair: blocks ELG1-dependent DNA repair in HEK293T cells. HEK293T ELG1-luciferase reporter, luminescence, 16 h; DNA damage induced by 5-fluorouridine. Potency, µM (series often up to 46.1 µM), usual class: inhibitors. 2.3% of 330,000 active; also: nearly all actives have a fitted effect of over 55% in size
#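 Luminescence from the luciferase reporter, measured 30 min after ONE-Glo reagent at room temperature, was the read-out. Beforehand, 2,000 cells per well were exposed for 16 hr at 37 °C to 5-fluorouridine together with compound or vehicle.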
# A-T KAP1 phos: potential ataxia-telangiectasia treatment | F2112 A-T fibroblasts, KAP-1 phosphorylation AlphaLISA; neocarzinostatin DNA damage 30 min before lysis | Potency, µM (titrated, usually from 57.5 µM), hits mostly activators | 0.19% of 320,000 active | AID 485349; also: nearly all actives have a fitted effect of over 45% in size
#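 hTERT-immortalized A-T patient fibroblasts (F2112), 500 cells/well in OPTI-MEM, 1% FBS, got compounds for 60 min, then NCS for 30 min at 37C. Lysates were then assayed for phospho-KAP-1 by AlphaLISA (anti-pKAP1 donor, anti-KAP1 acceptor beads), 6 hr at 25C.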
# MCF10A rerep: induces DNA re-replication in MCF 10a normal breast cells. MCF 10A DNA re-replication, Hoechst nuclear intensity, 48 h. Potency, µM (doses to about 46.1 µM), hits mostly activators. 2.9% of 350,000 active; also: nearly all actives have a fitted effect of over 50% in size
# SW480 rereplic: DNA re-replication induction in SW480 cells. SW480 DNA re-replication, Hoechst DNA content imaging, 48 h. Potency, µM (series often up to 46.1 µM), hits mostly activators. 1.8% of 340,000 active. AID 624297; also: nearly all actives have a fitted effect of over 55% in size
#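 Image-based DNA-content assay: after two days of treatment, nuclei were labelled with the DNA dye Hoechst and imaged, and hits were compounds raising the count of nuclei showing high fluorescence intensity.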
# ELG1 genotox: inducers of genotoxicity in HEK293T ELG1-luciferase cells. HEK293T ELG1-luciferase reporter, luminescence, 16 h. Potency, µM (highest dose often 46 µM), usual class: activators. 1.3% of 330,000 active. AID 504466; also: nearly all actives have a fitted effect of over 60% in size
#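 Genotoxicity was scored as increased ELG1-luciferase reporter signal, measured by ONE-Glo luminescence (30 min, room temperature). Compound or vehicle exposure of the HEK293T reporter cells lasted 16 hr at 37°C.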
# p53 reactivator: mutant p53 re-activation in reporter cells. H1299 p53-A138V BP100-luciferase reporter, luminescence, 24 h. 0.063% of 320,000 active. Potency, µM (top dose mostly 92.2 µM), usual class: activators; also: nearly all actives have a fitted effect of over 45% in size
#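 p53-null H1299 cells stably carrying temperature-sensitive p53-A138V and a BP100-luciferase reporter were pinned with compounds (4-point, 1:5 series) and held 24 hrs at 37 deg C. Luminescence was read 10 min after detection reagent.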
# Numbers stand for hits; i = inactive; ? = inconclusive; nt = not tested or not shown. Calls follow the shape of the dose curve; as a rule, active = well fitted curve in the direction sought with a large enough effect; inconclusive = small, poorly fitted or top-dose-only effect, or another doubt; inactive = no such curve, though single readings can be large; an effect the other way counts as inactive or inconclusive.
SMILES,ELG1 DNA repair,A-T KAP1 phos,MCF10A rerep,SW480 rereplic,ELG1 genotox,p53 reactivator
CCOc1ccccc1NC(=O)CSc1nnc(-c2cccnc2)o1,i,i,i,i,i,i
Cc1ccc(C(=O)N2CCN(S(=O)(=O)c3sc(C(=O)O)c(C)c3C(=O)O)CC2)s1,i,i,i,i,i,i
N#CC1CC(c2ccccc2)Nc2cc(Cl)ccc2N1 (stereo unspecified),?,i,?,13µM,i,?
Cc1ccc(-c2csc(Nc3ccccn3)n2)cc1,?,i,?,i,0.82µM,nt
CC(=O)Oc1c(S(=O)(=O)c2ccc(C)cc2)c(C)nn1C(C)(C)C,i,i,?,?,i,i
COCCNC(=O)c1ccc2c(c1)NC(=O)CS2,i,i,i,i,i,i
O=C(CN1C(=O)S/C(=C\c2ccc(Cl)cc2)C1=O)NC1C=CS(=O)(=O)C1 (stereo unspecified),i,i,?,23µM,i,i
O=C(O)C(Cc1ccccc1N(CCO)CCO)N1C(=O)c2ccccc2C1=O (stereo unspecified),nt,nt,i,i,nt,nt
Cc1cc(NCCC(C)C)n2nc(C)c(-c3ccccc3)c2n1,?,i,15µM,i,i,i
COc1ccc(NC(=O)C(=S)NC2CCCCC2)cc1,?,i,i,i,8.2µM,?
COC(=O)c1cc(Cl)c(NC(=O)/C=C/c2ccc(Cl)cc2Cl)cc1OC,i,i,2.1µM,i,?,i
O=C1N[C@H](Cc2ccccc2)COC(=O)[C@H](Cc2ccc(F)cc2)CC/C=C/C[C@@H]1CC(=O)N(CCO)Cc1ccccc1,20.6µM,i,i,i,i,i
O=C(O)CC/C(=C\c1cc([N+](=O)[O-])ccc1Cl)c1nc2ccccc2s1,i,i,i,i,i,i
COc1ccccc1CN(C(=O)c1cnccn1)C(C(=O)NC1CCCCC1)c1cc(OC)c(OC)c(OC)c1 (stereo unspecified),i,i,i,i,i,i
Oc1ccc(Br)cc1-c1cc(-c2ccccc2)n[nH]1,i,i,?,?,i,?
O=C(O)c1ccccc1-c1ccc(/C=C/c2cc(C(F)(F)F)[nH]c(=O)n2)o1,i,i,i,i,i,i
CC(=O)N=c1c(C#N)cc2c(=O)n3cccc(C)c3nc2n1CCCOC(C)C,7.3µM,i,?,21µM,i,i
O=C(/C=C/Nc1ccc(F)cc1F)c1ccc(Br)cc1,nt,nt,i,i,nt,nt
CSCCC(NS(=O)(=O)c1ccccc1)C(=O)Nc1nccs1 (stereo unspecified),?,i,i,i,i,i
C=CCN(c1ccccc1)S(=O)(=O)c1cccc(C(=O)N2CC(C)CC(C)C2)c1 (stereo unspecified),?,i,10µM,?,i,i
CCCNc1sc(S(=O)(=O)CCC)nc1S(=O)(=O)c1ccc(C)cc1,i,i,i,?,i,i
CC1CCN(CCCNC(=O)c2ccc3c(=O)n(Cc4ccc(Cl)cc4)c(=S)[nH]c3c2)CC1,i,i,?,?,i,i
Clc1cccc(Cl)c1C1Nc2cccc3cccc(c23)N1,?,i,18.4µM,?,?,i
C=CCN(CC(=O)Nc1cccnc1)S(=O)(=O)c1ccc(Cl)cc1,i,i,i,i,i,i
O=C(CN1C(=O)c2cccc3cccc1c23)Nc1ccccc1C(=O)NCc1ccco1,nt,nt,21µM,i,nt,nt
